Results published in ChEMBL document CHEMBL1961873, “Compounds: GSK PKIS; Assays: Nanosyn kinase panel” (2012).

These molecules were tested against T1, Serine/threonine-protein kinase 3 (Homo sapiens) (UniProt Q13188). Conditions: at 1 µM.
T1 sequence (whole entry): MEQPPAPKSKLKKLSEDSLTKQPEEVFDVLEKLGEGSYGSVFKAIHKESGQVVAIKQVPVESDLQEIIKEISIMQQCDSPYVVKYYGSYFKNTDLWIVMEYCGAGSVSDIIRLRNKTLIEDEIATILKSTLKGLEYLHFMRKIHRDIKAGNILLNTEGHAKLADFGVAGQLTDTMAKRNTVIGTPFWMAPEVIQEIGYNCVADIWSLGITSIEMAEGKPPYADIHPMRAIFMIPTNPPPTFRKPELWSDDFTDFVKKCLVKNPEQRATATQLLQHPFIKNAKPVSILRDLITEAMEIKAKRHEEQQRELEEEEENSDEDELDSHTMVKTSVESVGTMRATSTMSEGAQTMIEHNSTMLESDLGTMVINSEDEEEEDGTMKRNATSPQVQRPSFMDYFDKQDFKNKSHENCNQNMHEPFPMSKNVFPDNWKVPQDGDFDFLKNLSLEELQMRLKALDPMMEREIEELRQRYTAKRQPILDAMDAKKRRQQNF
Fc1ccc(-c2nn3ccccc3c2-c2ccncc2)cc1 gave an inhibition of 0.63%. In the case of c1ccc(-c2nc3n(c2-c2ccc4c(c2)OCO4)CCC3)nc1, the inhibition was 1.9%. For N#Cc1c(NC(=O)c2ccc(F)cc2)sc2c1CCCC2, the inhibition was 3.36%. COc1cc(N2CCN(C(C)C)CC2)ccc1Nc1nc(Nc2ccc(F)cc2C(N)=O)c2cc[nH]c2n1 showed an inhibition of 10.3%. Molecule COc1cc2c(cc1Nc1nc(Nc3ccsc3C(N)=O)c3cc[nH]c3n1)N(C(=O)CN(C)C)CCC2(C)C has an inhibition of 22.1%. With O=S(=O)(CCNCc1ccc(-c2ccc3ncnc(Nc4ccc(OCc5cccc(F)c5)c(Cl)c4)c3c2)o1)c1ccccc1 the inhibition was 9.44%. In the case of CCOc1ccc2c(-c3ccnc(Nc4cccc(C(F)(F)F)c4)n3)cnn2n1, the inhibition was 6.48%. Cc1ccc2c(-c3ccnc(Nc4ccccc4)n3)c(-c3ccc(F)cc3)nn2n1 gave an inhibition of 5.67%. In the case of CNC(=O)c1cc(-c2ccc(F)cc2)cc(-c2ccc(S(=O)(=O)N3CCCC3)cc2)c1N, the inhibition was 1.3%. With CCn1cc(-c2ccnc3[nH]ccc23)c(-c2cccc(NC(=O)Nc3ccc(OCc4ccccc4)cc3)c2)n1 the inhibition was 2.77%. COc1cc(Nc2nccc(Nc3ccc4c(C)n[nH]c4c3)n2)cc(OC)c1OC showed an inhibition of 6.19%. Work on CCn1c(-c2nonc2N)nc2c(C#CC(C)(C)O)nc(OC[C@H](N)c3ccccc3)cc21 yielded an inhibition of 42.4%. In the case of c1ccc(COc2ccc(Nc3ncnc4ccc(-c5ccco5)cc34)cc2)cc1, the inhibition was 1.9%. With Nc1ncc(-c2cccc(S(N)(=O)=O)c2)c2scc(-c3ccc(F)c(Cl)c3)c12 the inhibition was 6.15%. CS(=O)(=O)CCNCc1ccc(-c2ccc3ncnc(Nc4ccc(OCc5ccccc5)c(C(F)(F)F)c4)c3c2)o1 gave an inhibition of 4.03%. With CCN(CC)S(=O)(=O)c1ccc(OC)c(Nc2ncc(-c3ccccc3)o2)c1 the inhibition was 9.26%. With NS(=O)(=O)c1ccc(N/N=C2\C(=O)Nc3ccc4ncccc4c32)cc1 the inhibition was 88.3%. In the case of COC(=O)Nc1nc2ccc(Oc3ccc(NC(=O)Nc4cccc(Cl)c4)cc3)cc2[nH]1, the inhibition was 4.19%.

The molecules below were run against Serine/threonine-protein kinase 26 (Homo sapiens) (UniProt Q9P289). Conditions: at 0.1 µM.
Chain of Serine/threonine-protein kinase 26 (Homo sapiens) (Q9P289 2-416 limits assumed): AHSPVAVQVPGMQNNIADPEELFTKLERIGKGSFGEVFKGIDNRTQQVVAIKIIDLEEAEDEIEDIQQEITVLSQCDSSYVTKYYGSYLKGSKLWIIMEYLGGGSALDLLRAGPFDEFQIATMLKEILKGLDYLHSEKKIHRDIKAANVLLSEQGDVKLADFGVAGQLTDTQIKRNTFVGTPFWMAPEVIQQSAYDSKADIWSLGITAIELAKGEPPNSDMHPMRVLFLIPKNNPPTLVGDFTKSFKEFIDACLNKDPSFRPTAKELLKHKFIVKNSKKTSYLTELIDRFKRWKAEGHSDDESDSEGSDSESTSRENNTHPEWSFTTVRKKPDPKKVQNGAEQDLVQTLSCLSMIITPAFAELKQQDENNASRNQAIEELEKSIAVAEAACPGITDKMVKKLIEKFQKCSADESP
CN1CCC(n2cnc(-c3ccc(F)cc3)c2-c2ccnc(N)n2)CC1 gave an inhibition of -1.05%. Work on NC(=O)c1sc(-n2cnc3ccc(C(F)(F)F)cc32)cc1OCc1ccccc1Br yielded an inhibition of -0.65%. Molecule CN(C)CCOc1ccc(-c2nc(-c3ccncc3)c(-c3ccc4c(c3)CC/C4=N\O)[nH]2)cc1 has an inhibition of -1.19%. CCCN(CCS(C)(=O)=O)Cc1ccc(-c2ccc3ncnc(Nc4ccc(OCc5cccc(F)c5)c(Cl)c4)c3c2)o1 was tested, and the inhibition was 0.58%. CCc1nn2ncccc2c1-c1ccnc(NC2CC2)n1 was tested, and the inhibition was -1.35%. Molecule CCNC(=O)O[C@H]1CN[C@H](C#Cc2cc3ncnc(Nc4ccc(OCc5cccc(F)c5)c(Cl)c4)c3s2)C1 has an inhibition of -1.55%. With CNC(=O)c1cccc(C#Cc2cncnc2Nc2ccc(OCc3cccc(F)c3)c(Cl)c2)c1 the inhibition was 0.31%. Work on CCN1CCC(CC(=O)Nc2n[nH]c3nnc(-c4cccc(F)c4F)cc23)CC1 yielded an inhibition of 0.66%. With c1cc(-c2cnn3nc(N4CCOCC4)ccc23)nc(NC2CC2)n1 the inhibition was -0.92%. Molecule CS(=O)(=O)CCNCc1coc(-c2ccc3ncnc(Nc4ccc(OCc5ccccc5)cc4)c3c2)c1 has an inhibition of -2.22%. For COc1ccc(-c2cc3c(N)ncnc3o2)cc1, the inhibition was 1.44%. In the case of N#Cc1c(NC(=O)CN2CCOCC2)sc2c1CCCC2, the inhibition was -1.62%. Work on Clc1ccc(-c2nn3ncccc3c2-c2ccnc(Nc3ccccc3)n2)cc1 yielded an inhibition of 1.4%. In the case of COc1cc(/C=N/Nc2ncnc3[nH]ncc23)ccc1O, the inhibition was -1.06%. With CC(C)(CO)CNC(=O)c1ccc2c(c1)/C(=N/Nc1ccc(S(N)(=O)=O)cc1)C(=O)N2 the inhibition was 0.44%. Molecule Cc1ccc(O)cc1Nc1ccnc2cc(-c3ccccn3)ccc12 has an inhibition of -2.79%. Molecule Fc1ccc(-c2nn3ccccc3c2-c2ccncc2)cc1 has an inhibition of -1.27%. c1ccc(-c2nc3n(c2-c2ccc4c(c2)OCO4)CCC3)nc1 was tested, and the inhibition was 0.34%. N#Cc1c(NC(=O)c2ccc(F)cc2)sc2c1CCCC2 gave an inhibition of -0.1%. With COc1cc(N2CCN(C(C)C)CC2)ccc1Nc1nc(Nc2ccc(F)cc2C(N)=O)c2cc[nH]c2n1 the inhibition was 0.23%. Work on COc1cc2c(cc1Nc1nc(Nc3ccsc3C(N)=O)c3cc[nH]c3n1)N(C(=O)CN(C)C)CCC2(C)C yielded an inhibition of 3.1%. O=S(=O)(CCNCc1ccc(-c2ccc3ncnc(Nc4ccc(OCc5cccc(F)c5)c(Cl)c4)c3c2)o1)c1ccccc1 showed an inhibition of -1.43%. CCOc1ccc2c(-c3ccnc(Nc4cccc(C(F)(F)F)c4)n3)cnn2n1 was tested, and the inhibition was 0.02%. With Cc1ccc2c(-c3ccnc(Nc4ccccc4)n3)c(-c3ccc(F)cc3)nn2n1 the inhibition was -1.05%. In the case of CNC(=O)c1cc(-c2ccc(F)cc2)cc(-c2ccc(S(=O)(=O)N3CCCC3)cc2)c1N, the inhibition was -0.65%. CCn1cc(-c2ccnc3[nH]ccc23)c(-c2cccc(NC(=O)Nc3ccc(OCc4ccccc4)cc3)c2)n1 showed an inhibition of 0.67%. COc1cc(Nc2nccc(Nc3ccc4c(C)n[nH]c4c3)n2)cc(OC)c1OC gave an inhibition of 1.12%. In the case of CCn1c(-c2nonc2N)nc2c(C#CC(C)(C)O)nc(OC[C@H](N)c3ccccc3)cc21, the inhibition was -0.06%. With c1ccc(COc2ccc(Nc3ncnc4ccc(-c5ccco5)cc34)cc2)cc1 the inhibition was 1.19%. Nc1ncc(-c2cccc(S(N)(=O)=O)c2)c2scc(-c3ccc(F)c(Cl)c3)c12 gave an inhibition of -0.08%. Molecule CS(=O)(=O)CCNCc1ccc(-c2ccc3ncnc(Nc4ccc(OCc5ccccc5)c(C(F)(F)F)c4)c3c2)o1 has an inhibition of -1.35%. For CCN(CC)S(=O)(=O)c1ccc(OC)c(Nc2ncc(-c3ccccc3)o2)c1, the inhibition was 0.95%. Molecule NS(=O)(=O)c1ccc(N/N=C2\C(=O)Nc3ccc4ncccc4c32)cc1 has an inhibition of 43.6%. COC(=O)Nc1nc2ccc(Oc3ccc(NC(=O)Nc4cccc(Cl)c4)cc3)cc2[nH]1 gave an inhibition of -1.11%.
